{
  "source": "PubChem BioAssay AID651706",
  "about": "(NMMLSC, 2012)",
  "note": "In all, about 2,300 compounds went through this assay and about 55 (2%) were called active.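 Rule for the calls: active = share of green or green-and-red cells above 9 and 9% in run 1 or 4 and 3% in run 2; inactive = the rest, inconclusive results apart.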 Only a sample is shown.",
  "data": [
    {"assay": "inducers of myeloid progenitor differentiation, confirmation, cell-based, GFP/Mac1 flow cytometry, cherry pick 01 (AID 651706);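 for differentiation response: plate controls were double positive share in DMSO wells for no effect and share in positive control wells for full effect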;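 for double positive cells: share of live cells carrying both lysozyme GFP and MAC1 staining after four days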", "conditions": "ER-HoxA9 myeloid progenitors, stronger effect = higher value; differentiation response: GFP/Mac1 double-positive flow; double positive cells: measured here: percent double positive cells", "units": {"double positive cells": "%"}, "values": [
      {"smiles": "Nc1nc(Nc2ccccc2F)nc(NC2CCCCC2)c1[N+](=O)[O-]", "differentiation response": "51.1% (inactive)", "double positive cells": 25},
      {"smiles": "CC1(C)CC(=O)C2=C(C1)Nc1cc(C(=O)c3ccccc3)ccc1NC2c1ccccn1", "note": "(centres undefined)", "differentiation response": "1.95% (inactive)", "double positive cells": 1.65},
      {"smiles": "CCOC(=O)CC(=O)CSc1nc(-c2ccccc2)cc(-c2ccc(Cl)cc2)c1C#N", "differentiation response": "1.35% (inactive)", "double positive cells": 1.15},
      {"smiles": "CCOC(=O)c1c(-c2cccc(C)c2)csc1NC(=O)c1c(-c2ccccc2)noc1C", "differentiation response": "0.75% (inactive)", "double positive cells": 0.25},
      {"smiles": "Cc1cc(C)c(-c2csc(NC(=O)CCCc3nc4ccccc4c(=O)[nH]3)n2)c(C)c1", "differentiation response": "3.35% (inactive)", "double positive cells": 0},
      {"smiles": "Cc1ccc(Nc2cc(C)nc3c(C)ccc([N+](=O)[O-])c23)cc1", "differentiation response": "11.4% (inactive)", "double positive cells": 0.55},
      {"smiles": "O=C(CCCN1C(=O)CCC1=O)Nc1ccc(Cl)c(C(F)(F)F)c1", "differentiation response": "1.55% (inactive)", "double positive cells": 1.1},
      {"smiles": "Cc1cccc(OCC(O)CN2CCN(CCN3C(=O)c4cccc5cccc(c45)C3=O)CC2)c1C", "note": "(centres undefined)", "differentiation response": "0.25% (inactive)", "double positive cells": 0},
      {"smiles": "Clc1ccc(-c2nnc(SCc3nc4ccccc4s3)o2)cc1", "differentiation response": "1.05% (inactive)", "double positive cells": 1},
      {"smiles": "O=C(Nc1cccc2ncccc12)c1ccc(-c2ccc(Cl)cc2Cl)o1", "differentiation response": "4.55% (inactive)", "double positive cells": 2.9},
      {"smiles": "CNc1nc(=O)n(C2CCCO2)cc1C", "note": "(centres undefined)", "differentiation response": "2.7% (inactive)", "double positive cells": 1.3},
      {"smiles": "CNC[C@H]1Oc2c(NC(=O)C3CCCCC3)cccc2C(=O)N([C@H](C)CO)C[C@@H]1C", "differentiation response": "4.4% (inactive)", "double positive cells": 3.95},
      {"smiles": "Cc1c(C(=O)OCC(=O)N(CCC#N)c2ccccc2)oc2c1ccc1ccccc12", "differentiation response": "0% (inactive)", "double positive cells": 0},
      {"smiles": "Cn1c2ccccc2c2cc(/C=C(\\NC(=O)c3ccccc3)C(=O)NCC(=O)O)ccc21", "differentiation response": "3.05% (inactive)", "double positive cells": 2.15},
      {"smiles": "CCOc1ccc(C(=O)Nc2ccc(S(=O)(=O)NCC3CCCO3)cc2)cc1OCC", "note": "(centres undefined)", "differentiation response": "1.5% (inactive)", "double positive cells": 1.2},
      {"smiles": "COc1ccccc1NC(=O)c1cc(Cl)nnc1Cl", "differentiation response": "0% (inactive)", "double positive cells": 0},
      {"smiles": "COc1ccc(C2CC(c3cccc(OC)c3)=NN2c2ccc(S(N)(=O)=O)cc2)cc1", "note": "(centres undefined)", "differentiation response": "2.25% (inactive)", "double positive cells": 1.4},
      {"smiles": "Cc1cc(C)n(C(=O)c2ccc(C)c(S(=O)(=O)N3CCOCC3)c2)n1", "differentiation response": "1.9% (inactive)", "double positive cells": 1.8},
      {"smiles": "Cc1nn(-c2ncccn2)c2c1C(=O)CC(C)(C)C2Br", "note": "(centres undefined)", "differentiation response": "1% (inactive)", "double positive cells": 0.85},
      {"smiles": "COc1ccc(C(C(=O)NCc2ccccc2)n2c(=O)c(-c3ccccc3)nc3ccccc32)cc1", "note": "(centres undefined)", "differentiation response": "29.1% (inactive)", "double positive cells": 12.2},
      {"smiles": "Nc1ccc2nc3c(=O)[nH]c(=S)[nH]c3nc2c1", "differentiation response": "11.7% (inactive)", "double positive cells": 1.75},
      {"smiles": "N#CC1=C(N)Oc2c(sc3ccccc23)C1c1ccco1", "note": "(centres undefined)", "differentiation response": "50% (inactive)", "double positive cells": 25}
    ]}
  ]
}
